Where a name gives a salt, the structure may show the parent alone.
Test system: HL-1
Experiment: relative cell viability (CellTiter-Glo) vs DMSO control (% of DMSO control); higher = more viable cells
Method in brief: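 In 384-well plates, 1000 HL-1 mouse atrial cardiomyocytes per well were plated with compounds at 40, 200, 1000 or 5000 nM in 0.01% DMSO. Hypoxia at 1% O2 for 48 h began one day later and was followed by 24 h of reoxygenation, with parallel plates held in normoxia. CellTiter-Glo luminescence gave cell viability relative to vehicle-treated control cells.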

[1] = oxygen condition: hypoxia 48 h (1% O2) + reoxygenation 24 h, 40 nM
[2] = oxygen condition: hypoxia 48 h (1% O2) + reoxygenation 24 h, 200 nM
[3] = oxygen condition: hypoxia 48 h (1% O2) + reoxygenation 24 h, 1000 nM
[4] = oxygen condition: hypoxia 48 h (1% O2) + reoxygenation 24 h, 5000 nM
[5] = oxygen condition: normoxia 72 h, 40 nM
[6] = oxygen condition: normoxia 72 h, 200 nM
[7] = oxygen condition: normoxia 72 h, 1000 nM
[8] = oxygen condition: normoxia 72 h, 5000 nM

Compound	relative cell viability [1]	relative cell viability [2]	relative cell viability [3]	relative cell viability [4]	relative cell viability [5]	relative cell viability [6]	relative cell viability [7]	relative cell viability [8]
NCCc1c[nH]cn1 [Histamine Phosphate]	99.7	101	96.7	108	98.8	101	97.7	109
COc1cc2nccc(Oc3ccc(NC(=O)C4(C(=O)Nc5ccc(F)cc5)CC4)cc3)c2cc1OC	109	112	111	115	112	110	107	120
O=C1Cc2cc(CCN3CCN(c4nsc5ccccc45)CC3)c(Cl)cc2N1 [Ziprasidone hydrochloride]	105	101	106	102	107	98.2	104	98.4
O=C(O)Cc1cc(I)c(Oc2ccc(O)c(I)c2)c(I)c1 [Tiratricol]	96.6	99.5	104	119	103	103	101	126
CC(CCc1ccc(O)cc1)NCC(O)c1ccc(O)cc1 (stereo unspecified) [Ractopamine HCl]	103	100	108	60.4	98.9	104	106	106
OCCN(CCO)c1nc(N2CCCCC2)c2nc(N(CCO)CCO)nc(N3CCCCC3)c2n1 [Dipyridamole]	102	107	93.7	108	108	98.7	98	113
Cc1nc2n(c(=O)c1CCN1CCC(c3noc4cc(F)ccc34)CC1)CCCC2 [Risperidone]	104	109	106	113	104	109	104	114
CC[C@@H](CO)NCCN[C@@H](CC)CO [Ethambutol HCl]	100	93.4	102	112	90.2	91.3	102	3.47
Nc1ccc(/N=N/c2ccccc2)c(N)n1 [Phenazopyridine HCl]	103	98.3	101	112	104	103	114	108
CCCCCCNC(=O)n1cc(F)c(=O)[nH]c1=O [Carmofur]	102	83.8	51.6	18.3	99.2	81.2	44.3	15.1
CC1=NN(c2ccc(C)c(C)c2)C(=O)/C1=N\Nc1cccc(-c2cccc(C(=O)O)c2)c1O [Eltrombopag]	105	86	109	107	106	112	111	108
C[C@]12CC[C@@H]3c4ccc(O)cc4CC[C@H]3[C@@H]1CCC2=O [Estrone]	102	107	107	109	102	105	107	115
Cc1ccc(S(=O)(=O)NC(=O)NN2CC3CCCC3C2)cc1 (stereo unspecified) [Gliclazide]	104	110	111	104	112	113	118	112
O=C1O[C@H]([C@@H](O)CO)C([O-])=C1O.[Na+] [Sodium ascorbate]	99.7	101	106	117	98.8	103	102	114
CCCC(CCC)C(=O)O [Valproic acid sodium salt]	106	117	113	111	104	111	123	111
CNCC(O)c1ccc(O)c(O)c1 (racemic) [DL-Adrenaline]	100	97.8	67.7	15.5	107	93.8	63.6	11.8
CC(COc1ccccc1)N(CCCl)Cc1ccccc1 (stereo unspecified) [Phenoxybenzamine HCl]	101	97.6	93.1	95.4	101	101	91.5	107
CNCCCC12CCC(c3ccccc31)c1ccccc12 [Maprotiline hydrochloride]	98.7	103	93.4	83.3	98.7	102	102	87.7
C=C[C@]1(C)C[C@@H](OC(=O)CS[C@@H]2C[C@H]3CC[C@@H](C2)N3C)[C@]2(C)[C@H](C)CC[C@]3(CCC(=O)[C@H]32)[C@@H](C)[C@@H]1O [Retapamulin]	104	104	105	108	98.3	97.1	89.2	81.7
COC(=O)C1=C(C)NC(C)=C(C(=O)OCC(C)C)C1c1ccccc1[N+](=O)[O-] (stereo unspecified) [Nisoldipine]	106	104	107	110	99.2	110	116	111
C[C@@H](NCCCc1cccc(C(F)(F)F)c1)c1cccc2ccccc12	102	102	105	102	95.2	95.9	109	106
CC(=O)O[C@@]12CO[C@@H]1C[C@H](O)[C@@]1(C)C(=O)[C@H](O)C3=C(C)[C@@H](OC(=O)[C@H](O)[C@@H](NC(=O)OC(C)(C)C)c4ccccc4)C[C@@](O)([C@@H](OC(=O)c4ccccc4)[C@H]21)C3(C)C [Docetaxel]	26.9	24.1	27.2	29.3	19.3	23	22.6	23.6

— the supplement of paper PMC8371130
